FBPA Giardia inh: qHTS Assay for Inhibitors of Fructose-1,6-bisphosphate Aldolase from Giardia Lamblia. A8B2U2. purified Giardia FBPA. hit rate 0.71% among 290,000. Potency, µM (highest dose often 59.6 µM), actives largely listed as inhibitors; further: nearly all actives have a fitted effect of over 55% in size
Target sequence (A8B2U2 whole entry, looked up): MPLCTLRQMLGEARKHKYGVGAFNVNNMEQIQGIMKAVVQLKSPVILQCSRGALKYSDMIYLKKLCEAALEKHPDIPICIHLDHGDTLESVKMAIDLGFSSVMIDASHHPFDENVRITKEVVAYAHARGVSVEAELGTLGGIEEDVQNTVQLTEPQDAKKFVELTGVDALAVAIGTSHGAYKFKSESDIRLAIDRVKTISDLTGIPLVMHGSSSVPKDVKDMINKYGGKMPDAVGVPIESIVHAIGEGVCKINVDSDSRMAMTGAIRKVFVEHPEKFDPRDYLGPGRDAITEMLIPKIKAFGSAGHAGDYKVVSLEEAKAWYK
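40 nM FBPA preincubated 10 min at RT with compound (up to 57.5 uM final), then substrate plus GAPDH/TPI/NAD/arsenate coupling and diaphorase/resazurin added. Fluorescence read after 20 min at RT, 525/598 nm.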
TbPYK inhibitor: qHTS of Trypanosoma Brucei Inhibitors. TbPYK enzyme, Kinase-Glo Plus ATP luminescence, 45 min. Potency, µM (series often up to 76.8 µM), hits mostly inhibitors. hit rate 0.12% among 410,000. AID 624173, 2012; further: nearly all actives have a fitted effect of over 50% in size
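Screened from lowest to highest concentration, compounds were pinned into TbPYK/substrate mixtures, and ADP (130 uM final) was added. Plates sat at room temperature for 45 min prior to Kinase-Glo Plus detection by luminescence.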
Sm TGR block: qHTS Assay for the Inhibitors of Schistosoma Mansoni Peroxiredoxins; hit rate 3% among 360,000; Potency, µM (highest dose often 114 µM), most hits filed as inhibitors; purified TGR, DTNB reduction, TNB absorbance 405 nm; AID 485364, 2010; Schistosoma mansoni thioredoxin glutathione reductase (TGR), Q962Y6; further: nearly all actives have a fitted effect of over 60% in size
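TGR 20 nM + NADPH 100 uM (dispensed conc.), cpd preinc 15 min RT; start with NADPH (500 uM addition) then DTNB (15 mM addition). Kinetic TNB absorbance, 405 nm filter. Four-parameter Hill fit across titration.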
HCMV antiviral: qHTS Assay for inhibitors of the human cytomegalovirus (HCMV). activity change, negative = inhibition, % at 57.5 µM. HFF cells, HCMV-luciferase reporter, 72 h; hits give low values. hit rate 4.5% among 410,000; in the data active means activity change below about -60%; inconclusive means no clear call, values can overlap the other calls; inactive means above about -39%
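HFF cells seeded 16 h at 37C, treated with compounds, infected with luciferase-reporter HCMV at MOI 1 PFU/cell; luciferase read at 72 h post infection, normalized to buffer-only and Salinomycin controls.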
FMDV antiviral: High Throughput Screening for Foot and Mouth Disease Virus Antivirals; FMDV antiviral cell-based qHTS; Potency, µM (titrated, usually from 57.9 µM), usual class: inhibitors; hit rate 1.2% among 410,000; AID 1159524, 2015; calls by dose curve; tested in HEK293T cells; further: read-out not given here; nearly all actives have a fitted effect of over 45% in size
RE007 growth inh: qHTS Assay for Inhibitors of the HIV-1 protein Vpr. S. pombe RE007 Vpr strain, BacTiter-Glo ATP luminescence, 24 h. Potency, µM (titrated, usually from 92.2 µM), actives largely listed as inhibitors. hit rate 0.21% among 360,000; active means well fitted falling curve with a large enough effect; inconclusive means small, poorly fitted or top-dose-only effect; inactive means no such curve, though single readings can be large or run the other way; further: nearly all actives have a fitted effect of over 50% in size
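Fission yeast strain RE007, carrying one chromosomally integrated HIV-1 vpr copy, was seeded at OD 0.01 in PMG+AL medium with 23 nL pinned compound. After 24 h at 30 °C and 99% humidity, viability was read by BacTiter-Glo luminescence.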
Large screens that a line does not name were inactive. In the library only some 7.7% were active in any assay of this set; here they are far more common. Unless noted, the call rests on the fitted dose curve; in most records, active means well fitted curve in the direction sought with a large enough effect; inconclusive means small, poorly fitted or top-dose-only effect, or another doubt; inactive means no such curve, though single readings can be large; an effect the other way counts as inactive or inconclusive.

COC(=O)c1nn2c(C(F)(F)F)cc(-c3ccc(Br)o3)nc2c1Br	TbPYK inhibitor inconclusive, Sm TGR block 45µM
CC(C)C(C(=O)NC1CCCCC1)N1C(=O)C(=O)c2ccccc21 (stereo unspecified)	none (no result: FBPA Giardia inh, TbPYK inhibitor, Sm TGR block, FMDV antiviral, RE007 growth inh)
CCOc1ccc(-n2cc(-c3ccc(OC)c(OC)c3)[nH]c2=S)cc1	TbPYK inhibitor 1.1µM
CC(=O)Nc1nonc1NC(C)=O	none
CS(=O)(=O)N1CC(=O)N2[C@@H](CO)[C@H](c3ccc(Br)cc3)[C@@H]2C1	none (no result: FBPA Giardia inh, TbPYK inhibitor, Sm TGR block, FMDV antiviral, RE007 growth inh)
O=C(O)C1(c2ccccc2)CCN(S(=O)(=O)c2ccc(Br)cc2)CC1	Sm TGR block 89µM, HCMV antiviral inconclusive
O=c1[nH]c2ccccc2n1C1CCN(C(CCc2ccccc2)c2nnnn2Cc2ccccc2)CC1 (stereo unspecified)	HCMV antiviral -103, FMDV antiviral 35µM (no result: FBPA Giardia inh, Sm TGR block)
COc1ccccc1CNC(=O)c1cnc2sc(N3CCOCC3)nn2c1=O	none (no result: FBPA Giardia inh, RE007 growth inh)
CCOC(=O)c1ccc(N2C(=O)c3[nH]nc(-c4ccc(C)cc4)c3C2c2cccs2)cc1 (stereo unspecified)	HCMV antiviral inconclusive, FMDV antiviral inconclusive (no result: FBPA Giardia inh, RE007 growth inh)
COc1cc(/C=C2\N=C3CCCCCN3C2=O)ccc1O	Sm TGR block 56µM (no result: FMDV antiviral)
CCOC(=O)c1ccc(N2C(=O)c3[nH]nc(-c4ccc(C)cc4)c3C2c2ccc(O)c(OCC)c2)cc1 (stereo unspecified)	HCMV antiviral -101, FMDV antiviral inconclusive (no result: FBPA Giardia inh, RE007 growth inh)
COc1cc(/C=C/C=C2/CC/C(=C/C=C/c3ccc(O)c(OC)c3)C2=O)ccc1O	TbPYK inhibitor inconclusive, HCMV antiviral -99, FMDV antiviral inconclusive (no result: FBPA Giardia inh, Sm TGR block)
O=C(NCc1cccs1)c1ccc(CSc2nc3ccncc3n2Cc2cccc(F)c2)cc1	HCMV antiviral inconclusive (no result: FBPA Giardia inh, RE007 growth inh)
CC1CC(C)CN(S(=O)(=O)c2ccc(C(=O)N(C)Cc3ccccc3)cc2)C1 (stereo unspecified)	HCMV antiviral -65 (no result: FBPA Giardia inh, Sm TGR block)
COc1cc(S(=O)(=O)NCCOC23CC4CC(CC(C4)C2)C3)c(OC)cc1Cl	HCMV antiviral -63
Cc1ccc(C(=O)OCC(=O)Nc2ncc(Cl)cc2Cl)cc1NC(=O)c1ccco1	Sm TGR block 45µM
CCc1c(C(C)S(=O)(=O)c2ccc(C)cc2)[nH]c(=O)n1-c1ccc(C)cc1 (stereo unspecified)	Sm TGR block 2.8µM
COC(=O)[C@@H]1CCCN1C(=O)c1c(OC)cc(=O)n2c1CCN(Cc1cc(OC)ccc1F)CC2	none (no result: FBPA Giardia inh, TbPYK inhibitor, Sm TGR block, HCMV antiviral, RE007 growth inh)
O=[N+]([O-])c1ccccc1/C=N/n1c(C2CCCCC2)n[nH]c1=S	TbPYK inhibitor inconclusive
COc1cc(C=C2C(=O)c3ccccc3C2=O)ccc1O	TbPYK inhibitor inconclusive
[O-]c1ccccc1-[n+]1c(-c2ccccc2)cc(-c2ccccc2)cc1-c1ccccc1	HCMV antiviral -97, FMDV antiviral 28µM (no result: FBPA Giardia inh)
CC(C)CCNC(=O)Cn1nc(N2CCN(c3ccccc3)CC2)ccc1=O	none (no result: FBPA Giardia inh, RE007 growth inh)
CN1CCN(C(CNC(=O)c2c(F)cccc2F)c2ccc3c(c2)OCO3)CC1 (stereo unspecified)	none (no result: FBPA Giardia inh, RE007 growth inh)
O=C(NNS(=O)(=O)c1ccccc1)c1cccc(F)c1	Sm TGR block 56µM
COc1cc(/C=C2\COC/C(=C\c3ccc(O)c(OC)c3)C2=O)ccc1O	FBPA Giardia inh inconclusive, Sm TGR block 50µM, HCMV antiviral -99, FMDV antiviral 18µM
O=C(Nc1ccn(Cc2ccccc2F)n1)c1ccc(COc2cccc(Br)c2)cc1	none
Cc1cc(-c2cc(NC(=O)Cc3c[nH]c4ccccc34)ccc2N(C)c2cccnc2)ccc1F	none (no result: FBPA Giardia inh, TbPYK inhibitor, Sm TGR block, FMDV antiviral, RE007 growth inh)
C/C=C/c1ccc(O)c(OC)c1	none (no result: FBPA Giardia inh)
Cc1ccc(/C=N/Nc2nncn2N)cc1	FBPA Giardia inh inconclusive
O=C(Nc1cc(Cl)ccc1O)c1snnc1-c1ccccc1	HCMV antiviral -100, FMDV antiviral 20µM
CCOc1ccc(OCC)c(S(=O)(=O)NCCOC23CC4CC(CC(C4)C2)C3)c1	HCMV antiviral -73
Cc1ccc(C)c(Cn2c(=O)n(Cc3ccco3)c(=O)c3oc4ccccc4c32)c1	none (no result: FBPA Giardia inh, RE007 growth inh)
C/C(=C\c1ccccc1F)C(=O)c1c(C)cc(C)[nH]c1=O	none
CCOc1ccc(NC(=O)C2Cc3ccccc3N2C(=O)c2ccccc2)cc1 (stereo unspecified)	Sm TGR block 50µM (no result: FBPA Giardia inh, RE007 growth inh)
COc1ccccc1-n1cc(-c2ccccc2)[nH]c1=S	FMDV antiviral inconclusive
O=C(O)CSCc1nc2scc(-c3ccccc3)c2c(=O)[nH]1	none
Cc1ccccc1C(=O)NC1(C(F)(F)F)N=C(c2ccccc2)N(C2CCCCC2)C1=O (stereo unspecified)	HCMV antiviral -102, FMDV antiviral inconclusive (no result: FBPA Giardia inh, RE007 growth inh)
Cc1ccc(NC(=O)CC2C(=O)OCC3CCCCN32)cc1Cl (stereo unspecified)	RE007 growth inh inconclusive
C/C(CC(=O)Nc1ccc(Cl)cc1Cl)=N\NC(N)=S	none
O=C(NNC(=S)NC(=O)c1ccccc1[N+](=O)[O-])c1ccccc1Cl	FBPA Giardia inh inconclusive
O=C(OC[C@@H](O)CO)c1ccccc1Nc1ccnc2cc(Cl)ccc12	none (no result: Sm TGR block, HCMV antiviral, FMDV antiviral, RE007 growth inh)
COc1ccc(-n2nc3c(c2NC(=O)C(=O)NCc2ccccc2)CSC3)cc1	none (no result: FBPA Giardia inh, RE007 growth inh)
CC1CC(C)CN(S(=O)(=O)c2ccc(C(=O)N3CCN(c4ccccc4)CC3)cc2)C1 (stereo unspecified)	none (no result: FMDV antiviral)
O=C(c1cc(-c2ccc(Cl)cc2)n[nH]1)N1CCN(S(=O)(=O)c2ccc(Br)s2)CC1	HCMV antiviral inconclusive (no result: FBPA Giardia inh, RE007 growth inh)
Cc1nn(C)c(C(=O)NCc2ccc(Cl)cc2)c1Cl	HCMV antiviral -80, FMDV antiviral inconclusive
O=C(Nc1ccn(Cc2c(F)c(F)cc(F)c2F)n1)c1ccc(COc2ccccc2Cl)cc1	HCMV antiviral -71
CCOC(=O)c1c(/C=N/Nc2ccccc2)c2sc(C)cc2n1C	Sm TGR block 22µM (no result: FBPA Giardia inh, TbPYK inhibitor, HCMV antiviral, FMDV antiviral, RE007 growth inh)

Bioassay records as filed in PubChem BioAssay.
